Experimental data taken from PubChem BioAssay AID1851 (National Center for Advancing Translational Sciences (NCATS), 2009).
Screen size: about 16,000 compounds; about 5,800 (36%) were called active. Roughly 23% stayed inconclusive and do not appear here. Calls come from the whole dose curve; as a rule, active = well fitted curve in the direction sought with a large enough effect; inconclusive = small, poorly fitted or top-dose-only effect, or effect the other way; inactive = no such curve, though single readings can be large or run the other way. The list shows a part of the results.

What follows are molecules tested against Cytochrome P450 2C19 (Homo sapiens) (UniProt P33261) (assay: Cytochrome panel assay with activity outcomes). Settings: recombinant CYP, pro-luciferin dealkylation, luminescence, p450-cyp2c19; series mostly up to 57.1 µM; activity, negative = inhibition: at the top concentration.
% is set by controls: 0 for no effect and ±100 for the full control effect.

Cytochrome P450 2C19 (Homo sapiens), sequence (P33261 whole entry, looked up): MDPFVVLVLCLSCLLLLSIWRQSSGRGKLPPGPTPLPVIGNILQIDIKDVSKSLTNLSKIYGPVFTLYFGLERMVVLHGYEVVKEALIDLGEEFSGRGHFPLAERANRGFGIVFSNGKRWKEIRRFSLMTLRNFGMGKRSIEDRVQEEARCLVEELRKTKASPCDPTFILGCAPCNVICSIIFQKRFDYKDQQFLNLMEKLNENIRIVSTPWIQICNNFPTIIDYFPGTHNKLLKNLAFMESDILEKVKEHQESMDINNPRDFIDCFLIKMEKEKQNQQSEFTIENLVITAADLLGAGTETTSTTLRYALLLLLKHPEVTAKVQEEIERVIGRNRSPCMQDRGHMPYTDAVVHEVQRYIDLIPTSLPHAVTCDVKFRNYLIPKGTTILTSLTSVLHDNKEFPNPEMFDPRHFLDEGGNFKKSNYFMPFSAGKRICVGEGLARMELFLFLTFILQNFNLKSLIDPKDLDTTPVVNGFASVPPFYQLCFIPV

SMILES	AC50	activity, negative = inhibition
Cc1cccc(NC(=S)N2CCC(N(C)CC3CCCO3)CC2)c1C (centres undefined)	–	-10.8% (inactive)
CCOC(=O)c1c(C)c(C)n2c1NC(=O)C2	–	1.54% [at 11.4 µM] (inactive)
O=c1cnc2cnc(Oc3cccc(Cl)c3)nc2n1Cc1ccc(F)cc1	20000 nM (active)	–
CCCn1c(C)nc2c(c1=O)c1nc3ccccc3nc1n2CCC1=CCCCC1	8910 nM (active)	–
CS(=O)(=O)c1ccc(/C=N\NC(N)=S)cc1	–	-0.291% [at 11.4 µM] (inactive)
Cc1cc(=O)[nH]c(-n2[nH]c3c(c2=O)CCCC3)n1	–	-22.6% (inactive)
Cc1cc2c(s1)CCCCC(=O)N2	22400 nM (active)	–
NNC(=O)CNc1cccc(Br)c1	–	-2.2% [at 11.4 µM] (inactive)
CCOc1cccc2cc(C(N)=O)c(=NCc3ccccc3)oc12	10000 nM (active)	–
O=C(CSc1nc2ccccc2c(=O)n1CCCC(=O)N1CCCC1)NCc1ccco1	4470 nM (active)	–
COc1ccc(Oc2nc(C)cc(C)c2S(=O)(=O)c2ccc(C)cc2)cc1	14100 nM (active)	–
COc1ccc(-n2c(=O)c(-c3cn(C)c4ccccc34)nc3cnc(OC)nc32)cc1	–	-5% (inactive)
Cc1ccc(S(=O)(=O)CCc2nnc(NC(=O)COc3cccc(C)c3)s2)cc1	–	5.12% (inactive)
O=C1[C@H]2[C@H]3[C@H](O)[C@H](O)C/C(=N/OC[C@@H](O)COCc4ccco4)[C@H]3CC[C@@H]2C(=O)N1C1CCCCC1	–	-5.34% [at 11.4 µM] (inactive)
N=C(N)c1ccc(N=Nc2c(O)ccc3c2[nH]c2ccccc23)cc1	1260 nM (active)	–
Cc1nc2cnc(N3CCOCC3)nc2n(CCC#N)c1=O	–	-4.01% (inactive)
Oc1ccccc1C(Sc1nc2ccccc2s1)Sc1nc2ccccc2s1	3160 nM (active)	–
COc1cc(NC(=O)c2cc(Cl)ccc2Cl)ccc1-c1cc2ccccc2oc1=O	794 nM (active)	–
C=CCSc1nc2ccccc2c(=O)n1Cc1ccco1	1000 nM (active)	–
COc1ccc(C(=O)N2CCC3(CCCN(Cc4ccncc4)C3)CC2)cc1	–	-36.4% (inactive)
COc1ccc(COC(=O)N/N=C2/C[C@@H](O)[C@@H](O)[C@@H]3[C@H]4C(=O)N(c5ccc(F)cc5F)C(=O)[C@@H]4CC[C@H]23)cc1	–	31.9% [at 11.4 µM] (inactive)
Clc1ccc(CSc2nccn2Cc2ccccc2)cc1	224 nM (active)	–
CCN1CCC[C@H]1CNC(=O)c1cc(S(N)(=O)=O)ccc1OC	–	-6.49% (inactive)
CCCCNc1c(C(=O)OCC)c(C)nc2c1cnn2CC	–	-9.56% [at 25.6 µM] (inactive)
CO[C@H]1COC(=O)C/C=C\[C@@H](C)COC(=O)[C@H]2CCCN2C(=O)C/C=C\[C@H]1C	–	-21.9% [at 11.4 µM] (inactive)
CCOc1cc(/C=C2/SC(=O)N(CC(=O)N3CCc4ccccc4C3)C2=O)ccc1OCC(=O)O	–	2.89% (inactive)
CCOc1ccc2nc3cc(N=Nc4ccc(N)nc4N)ccc3c(N)c2c1	–	-6.5% [at 11.4 µM] (inactive)

SMILES	AC50	activity, negative = inhibition
CC(=O)Nc1ccc(NC(=O)C/C(C)=N/NC(=O)C(=O)N2CCCC2)cc1	–	57.5% (inactive)
Cc1cc(NC(=O)CSc2nc3ccsc3c(=O)n2Cc2ccccn2)n[nH]1	15800 nM (active)	–
COC(=O)C/C=C\[C@@H](C)[C@@H](/C=N\OCC[C@H]1C=C[C@H](OC(C)=O)[C@@H](COC(C)=O)O1)NS(=O)(=O)c1ccc(C)cc1	–	-2.17% [at 11.4 µM] (inactive)
O=C(CN1C(=O)c2ccccc2C1=O)NCC(=O)OCC(=O)c1ccc(Br)cc1	–	-8.2% (inactive)
O=C(CC1(O)CCCCC1)OC1CCCC1	1580 nM (active)	–
CCOc1ccccc1C1C(C#N)=C(N)Oc2n[nH]c(CC)c21 (centres undefined)	6310 nM (active)	–
COCCNc1nc(-c2ccccc2CN(C)C)nc2ccccc12	–	39.7% (inactive)
O=C1C2C3C=CC(C3)C2C(=O)N1/N=C/c1cn(Cc2ccc(F)cc2)c2ccccc12 (centres undefined)	11200 nM (active)	–
O=C(N[C@@H](c1ccccc1)[C@@H]1C[C@H]1C(=O)O)OCc1ccccc1	–	-33% (inactive)
Cc1ccc(-c2cccc(OC(=O)c3ccccc3F)c2)cc1	2510 nM (active)	–
CCN1C(=O)[C@H]2[C@H]3[C@H](O)[C@H](O)C/C(=N/OCC[C@H]4C=C[C@H](OC(C)=O)[C@@H](COC(C)=O)O4)[C@@H]3CC[C@@H]2C1=O	–	0.181% [at 11.4 µM] (inactive)
O=C(c1ccncc1)N1CCC[C@@]2(CCN(c3ccccc3)C2)C1	–	3.46% (inactive)
CNc1nc(Cl)nc(NC(C)(C)C)n1	14100 nM (active)	–
CN1CCN(CC(=O)N2c3ccccc3Sc3cc4ccccc4cc32)CC1	–	-1.84% [at 11.4 µM] (inactive)
Cc1ccc(C)c(OCCCC(C)(C)C(=O)O)c1	–	-33.3% [at 25.6 µM] (inactive)
CC(C)(C)n1ncc2c(=O)n(CC(=O)NCc3ccccc3Cl)cnc21	14100 nM (active)	–
NCCCCCCCCCCN	inactive	–
Cc1cnc(CNc2nc(-c3ccccc3Cl)nc3ccccc23)cn1	–	-44.4% (inactive)
COc1ccc(C(=O)Nc2cc(OC)cc(OC)c2)cc1	2510 nM (active)	–
CSc1nsc(SC)c1NC(=O)Nc1ccccn1	7940 nM (active)	–
CCN(CC)S(=O)(=O)c1ccc(OC)c(NC(=O)CSc2ccccc2)c1	11200 nM (active)	–
CC1CCN(c2cc(N3CCC(C)CC3)c([N+](=O)[O-])cc2/C=C(\C#N)c2nn(-c3ccccc3)c(N)c2C#N)CC1	447 nM (active)	–
COc1ccc(O[C@H]2C=C[C@@H](c3ccccc3)O[C@H]2COC(=O)CC/C(C)=N\OC[C@@H](O)[C@H]2O[C@H]3OC(C)(C)O[C@H]3[C@@H]2O)cc1	5.01 nM (active)	–
O=C(NNC(=O)c1ccccc1)C(=O)N1CCCCC1	–	14.9% (inactive)
COC(=O)[C@H](C)[C@@H]1C[C@@]1(C)[C@@H](NC(=O)OCc1ccccc1)c1ccccc1	316 nM (active)	–
Cc1cccc(CNc2ccnc(-c3cccnc3)n2)c1	2510 nM (active)	–
CC1=NN(c2ccccc2)C(=O)/C1=C\c1c(C)[nH]n(-c2ccccc2)c1=O	–	-3.54% (inactive)

SMILES	AC50	activity, negative = inhibition
CCCOc1ccc(Cn2c(C)nc([N+](=O)[O-])c2SCC(O)COC)cc1[N+](=O)[O-] (centres undefined)	2820 nM (active)	–
Cc1ccccc1OCCNC(=O)c1ccccc1Sc1ccccc1C#N	8910 nM (active)	–
C#CCCCO/N=C1/C[C@@H](O)[C@@H](O)[C@@H]2[C@@H]3C(=O)N(C4CCCCC4)C(=O)[C@H]3CC[C@@H]12	–	-32.2% [at 11.4 µM] (inactive)
Nc1[nH]nc2nc3ccccc3nc12	631 nM (active)	–
Cc1ccc(C)c(-n2c(CNC(=O)c3ccco3)nnc2SCC(=O)N2CCc3ccccc32)c1	–	17% (inactive)
O=c1oc2cc(Oc3c([N+](=O)[O-])cc(C(F)(F)F)cc3[N+](=O)[O-])ccc2c2c1CCCC2	2820 nM (active)	–
Cc1ccccc1CSc1nccn1-c1ccccc1	631 nM (active)	–
Nc1cc(Cl)ccc1Oc1ccc(Cl)cc1	562 nM (active)	–
CO[C@@H]1/C=C\O[C@]2(C)Oc3c(C)c(O)c4c(O)c(cc(O)c4c3C2=O)NC(=O)/C(C)=C\C=C/[C@H](C)[C@@H](O)[C@H](C)[C@H](O)[C@H](C)[C@H](OC(C)=O)[C@@H]1C	–	-13.1% [at 11.4 µM] (inactive)
Cc1noc(C)c1-c1nccc(-n2ccnc2)n1	3980 nM (active)	–
N=c1nc(N)nc(N)n1-c1ccc(S(N)(=O)=O)cc1	–	36.5% [at 11.4 µM] (inactive)
COc1cccc(Cn2c(=O)cnc3cnc(Oc4cccc(Cl)c4)nc32)c1	25100 nM (active)	–
Cc1ccc(S(=O)(=O)CC(O)CN2CCCC2=O)cc1 (centres undefined)	10000 nM (active)	–
CCN1C(=O)[C@H]2[C@H]3[C@H](O)[C@H](O)C/C(=N/NC(=O)OCc4ccccc4)[C@@H]3CC[C@@H]2C1=O	–	36.5% [at 11.4 µM] (inactive)
COCc1nnc(NC(=O)c2ccc(S(=O)(=O)N3CCCCCC3)cc2)o1	–	-18.3% (inactive)
O=c1[nH]ccc2c(O)cccc12	–	11.1% (inactive)
O=C(c1ccc(F)cc1)C1CCN(CCn2c(=S)[nH]c3ccccc3c2=O)CC1	–	9.05% (inactive)
CC(=O)N1CCC2(CC1)CN(Cc1ccccc1)C2	–	8.15% (inactive)
C[C@@H]1O[C@H](O[C@@H]2[C@@H](Oc3cc(O)c4c(c3)O[C@H](c3ccc(O)cc3)CC4=O)O[C@@H](CO)[C@@H](O)[C@H]2O)[C@@H](O)[C@H](O)[C@@H]1O	–	-34.9% [at 25.6 µM] (inactive)
O=C(CSC1=NCCN1)Nc1ccccc1	–	-1.95% [at 11.4 µM] (inactive)
Cc1nc(NC(=O)c2ccccc2)sc1-c1csc(Nc2cccc(F)c2)n1	562 nM (active)	–
NCCNCC1CCNCC1	–	2.44% [at 11.4 µM] (inactive)
Nc1ccc(C(=O)NCC(=O)O)cc1	–	5.57% [at 25.6 µM] (inactive)
O=C(NCCCN1CCc2ccccc2C1)Nc1ccc(Cl)cc1	15800 nM (active)	–
O=C1[C@@H]2[C@@H](C(=O)N1c1ccc(OCc3ccccc3)cc1)[C@@H]1c3ccccc3[C@@H]2[n+]2ccccc21	–	-10.9% [at 11.4 µM] (inactive)
